According to PMC4552634, “A New Set of Chemical Starting Points with Plasmodium falciparum Transmission-Blocking Potential for Antimalarial Drug Discovery” (PLoS ONE, 2015):
Hit rate of the full screen: of about 13,000 compounds, about 3,200 (25%) showed an effect of 50% or more. This is one part of the list.

Each compound was assayed on P. falciparum stage V gametocytes. Conditions: 48 h, 5 µM; inhibitor.
Design: BacTiter-Glo ATP luminescence viability of purified stage V gametocytes in 384-well plates, per cent inhibition versus DMSO

Row | Compound | % Inhibition [%]
1 | O=C(O)C(F)(F)F.c1ccc2[nH]c(-c3ccc(-c4ccc(CN5CCN(CCN6CCOCC6)CC5)cc4)cc3)nc2c1 [TCMDC-133928] | -28.02
2 | COc1cc(C(=O)Nc2cccc(-c3cn4cccc(C)c4n3)c2)cc(OC)c1OC [TCMDC-123644] | 23.2
3 | COc1ccc(C(=O)Nc2ccc(Nc3nc(C)cc(N(C)C)n3)cc2)c(OC)c1 [TCMDC-124727] | 63.21
4 | COc1ccc2nccc([C@@H](O)CN3CCC(NCc4ccc5c(c4)NC(=O)CS5)CC3)c2n1 [TCMDC-141173] | 12.99
5 | Fc1ccc(Nc2ccnc3cc(-c4cccc(CNCCN5CCOCC5)c4)ccc23)c(Cl)c1 [TCMDC-138414] | 41.76
6 | COc1ccc(C2CCC(NCCCCNC(=O)c3ccc(NC(=O)c4ccc(Cl)cc4)cc3)CC2)cc1 (stereo not shown) [TCMDC-138582] | 60.8
7 | O=C(Nc1ccc(OC2CCN(Cc3ccccc3)CC2)c(Cl)c1)c1cccs1 [TCMDC-133990] | 24.3
8 | CC(C)(C)c1ccc(NC(=O)c2ccc(CN3CCCN(Cc4cccc(Cl)c4)CC3)cc2)cc1 [TCMDC-136432] | -29.42
9 | Nc1nc(N)c2c(ccc3c2ccn3Cc2ccc(-c3ccccc3)cc2)n1 [TCMDC-137813] | 115.8
10 | CC(=O)Nc1ccc(CN(Cc2ccc(F)cc2)Cc2ccc3c(c2)OCO3)cc1 [TCMDC-140255] | 12.12
11 | NCc1cccc(-c2ccc3ccnc(N)c3c2)c1 [TCMDC-136889] | 55.02
12 | COc1ccc(CN2CCC(NCc3cccc(C(F)(F)F)c3)CC2)cc1 [TCMDC-141652] | 21.67
13 | COc1ccc(C=CC(=O)Nc2ccc(N3CCCC3)cc2)cc1 [TCMDC-125750] | -68.82
14 | Cc1cccc(NC(=O)c2ccc(C(=O)NC3CCN(CC4CCCCC4)CC3)cc2)c1 [TCMDC-136748] | -45.39
15 | CCCN(CCCCCCNCCc1ccc(Cl)cc1)CCc1ccc(O)c(O)c1 [TCMDC-131274] | 104.4
16 | Cc1ccc(O)cc1Nc1ccnc2cc(-c3cccc(CNCCS(C)(=O)=O)c3)ccc12 [TCMDC-138472] | -16.38
17 | COc1c(I)cc(Cc2cnc(N)nc2N)cc1I [TCMDC-138050] | -8.492
18 | O=C(C=Cc1ccc(Cl)c(Cl)c1)NCCCCCN1CCCC(CCCNS(=O)(=O)c2ccc(Br)cc2)C1 (stereo not shown) [TCMDC-139592] | 37.84
19 | COc1ccc(CNCc2cccc(-c3ccc(-c4nc5cccc(C)c5[nH]4)s3)c2)cc1.O=C(O)C(F)(F)F [TCMDC-132722] | 2.559
20 | COc1cccc2c(N/N=C/c3ccccc3[N+](=O)[O-])cc(C)nc12 [TCMDC-142043] | 74.75
21 | CCCC(C)Nc1nc(C)cc(N[C@@H](CC(C)C)C(=O)NCCc2ccccc2)n1 (stereo partly drawn) [TCMDC-134769] | -46.8
22 | O=C(Nc1ccccc1)N(Cc1ccccc1-c1cccc(CNCc2ccc3c(c2)OCO3)c1)C1CCN(Cc2ccccc2)CC1 [TCMDC-140582] | 47.74
23 | O=C(CSc1nn(-c2ccccc2)c(=S)s1)c1c[nH]c2ccccc12 [TCMDC-124894] | 95.1

Row | Compound | % Inhibition [%]
24 | COc1cc2nc(N3CCC(CNC(=O)c4ccc(-c5ccc(-c6noc(C)n6)cc5)cc4)CC3)nc(N)c2cc1OC [TCMDC-138754] | 115
25 | CCOc1ccc(S(=O)(=O)N(C)c2ccc(OCC(=O)Nc3nccs3)cc2)cc1 [TCMDC-123622] | 21.93
26 | O=C(/C=C/c1ccccc1F)NC1CCC(CCN2CCc3ccc(-c4cccnc4)cc3CC2)CC1 (stereo not drawn) [TCMDC-140229] | -63.4
27 | CNC(=O)Cc1ccc(C(=O)Nc2cccc(-c3csc(-c4nc5ccccc5[nH]4)c3)c2)cc1 [TCMDC-132395] | -10.74
28 | COc1c(OC)c(OC)c2ccccc2c1CNCCCCCCNCc1c(OC)c(OC)c(OC)c2ccccc12 [TCMDC-137827] | 106
29 | Cc1cc(N[C@@H](Cc2ccccc2)C(=O)Nc2ccccc2)nc(NCCc2ccccn2)n1 [TCMDC-134749] | 53.15
30 | CCc1cn(CCCOC)c2ccc(C(=O)N[C@@H](Cc3ccccc3)[C@H](O)CNCc3cccc(C(F)(F)F)c3)cc12 [TCMDC-135241] | 4.563
31 | Cc1cccc2nc(-c3ccc(-c4ccc(CN5CCCCC5)cc4)s3)[nH]c12.O=C(O)C(F)(F)F [TCMDC-133902] | -19.5
32 | N=c1n(Cc2ccccc2)c2ccccc2n1CC(O)c1ccc(Cl)cc1 (stereo not drawn) [TCMDC-124078] | 66.41
33 | Cc1ccc(Oc2ncccc2C(=O)Nc2cccc3cccnc23)c(C)c1 [TCMDC-125499] | -13.13
34 | CC(C)(C)C(=O)Nc1c(-c2cc(=O)oc3cc4c(cc23)CCC4)oc2ccccc12 [TCMDC-125081] | 76.3
35 | N#Cc1ccc(-c2ccc(OCC(O)CN3CCCN(C(=O)C(c4ccc5c(c4)OCO5)N4CCN(C/C=C/c5ccccc5)CC4)CC3)cc2)cc1 (stereo not drawn) [TCMDC-141496] | 18.87
36 | COc1ccc(NC(=O)/C=C/c2ccc(-c3ccccc3)cc2)cc1N1CCN(C)CC1 [TCMDC-138979] | -7.206
37 | COc1cccc2c(NCCNc3ccnc4c(OC)cccc34)ccnc12 [TCMDC-137880] | 30.12
38 | O=C(NC1CCC(N2CCN(c3cccc(C(F)(F)F)c3)CC2)CC1)c1cc2ccccc2[nH]1 (stereo not shown) [TCMDC-132885] | 32.36
39 | COc1ccc(CC2(CO)CCN(Cc3ccc(O)c(Cl)c3)CC2)cc1 [TCMDC-124684] | -47.93
40 | CCc1cccc2c(C#N)cn(CC(=O)NCCc3ccccc3)c12 [TCMDC-124363] | 56.03
41 | NC(N)=NC(=O)Nc1ccc(Cl)c(Cl)c1 [TCMDC-124295] | -4.176
42 | N#Cc1ccc(CN2CCC(Oc3ccc(NC(=O)c4ccccc4)cc3Cl)CC2)cc1 [TCMDC-133958] | 11.07
43 | O=C1Nc2cccc3c2C1(CCCCN1CCC(c2c(-c4ccccc4)[nH]c4ccccc24)CC1)CCC3 (stereo not shown) [TCMDC-140655] | 54.78
44 | CC(C)N1CCC(NC(=O)N2CCCN(c3ncnc4cc(-c5ccccc5)sc34)CC2)CC1 [TCMDC-134391] | 65.6
45 | CS(=O)(=O)c1ccc(CCNCc2ccc(-c3cccc(-c4nc5ccccc5[nH]4)c3)cc2)cc1.O=C(O)C(F)(F)F [TCMDC-132558] | 87.75
46 | COc1ccc(-c2cnc3ccc(NCc4ccc(F)cc4)nn23)cc1OC [TCMDC-136675] | 53.19

Row | Compound | % Inhibition [%]
47 | COc1cc(C(=O)NCCCN2CCN(c3cc(Cl)ccc3OC)CC2)ccc1-c1nc2cc(Cl)c(Cl)cc2[nH]1 [TCMDC-140079] | 4.425
48 | CS(=O)(=O)c1ccc(CCNCc2ccc(-c3ccc(CNC4CCN(Cc5ccccc5)CC4)cc3)nc2)cc1 [TCMDC-141614] | 33.12
49 | COc1ccc(C2CC(c3cccs3)=NN2C(=O)c2ccco2)cc1OC (stereo not drawn) [TCMDC-123796] | 12.69
50 | Cc1cccc2nc(-c3ccc(-c4ccc(CN5CCCC(N)C5)cc4)s3)[nH]c12.O=C(O)C(F)(F)F (stereo not drawn) [TCMDC-133864] | 61.01
51 | COc1cc(NC(=O)N2CCc3ccc(OCCN(C(C)C)C(C)C)cc32)cc(C(F)(F)F)c1 [TCMDC-140251] | 48.14
52 | CCCC1CCNC(C(O)c2ccnc3ccc(OC)cc23)C1 (stereo not shown) [TCMDC-138276] | 11.37
53 | C/C=C/C=C/C1=NCCc2cc(OCCC)ccc21 [TCMDC-137442] | 112.8
54 | Cc1cc(N2CCCC2)nc(Nc2ccc(NC(=O)CC(C)C)cc2)n1 [TCMDC-124715] | 12.42
55 | OC1CCC(Nc2ccc3ncc(-c4ccc5ccccc5c4)n3n2)CC1 (stereo not drawn) [TCMDC-136691] | 25.44
56 | COc1ccc(CCN(C)CCCN2CCC(NC(=O)c3cccc4c(=O)c5ccccc5sc34)CC2)cc1OC [TCMDC-131966] | 103.2
57 | O=C(Nc1cccc(C(F)(F)F)c1)N1CCOC(CCN2CCC(c3ccccc3)CC2)(c2ccc(Cl)c(Cl)c2)C1 (stereo not shown) [TCMDC-135345] | -74.75
58 | COc1ccc(-c2cnc3ccc(NCCCO)nn23)cc1OC [TCMDC-136683] | 53.42
59 | CCNC(=O)Nc1ccc(-c2ccc(-c3nc4cccc(C)c4[nH]3)s2)cc1 [TCMDC-133170] | 11.61
60 | CCC(O)c1ccc(Br)cc1NC(=O)c1cccc(Cl)c1 (stereo not shown) [TCMDC-125394] | 16.03
61 | CCc1ccc(NC(=O)c2cccc(CN3CCCN(CC4CCCCC4)CC3)c2)cc1 [TCMDC-135988] | -39.09
62 | Cc1cccc2nc(-c3ccc(-c4ccc(CN5CCCC(O)C5)cc4)s3)[nH]c12.O=C(O)C(F)(F)F (stereo not drawn) [TCMDC-133827] | -10.01
63 | Clc1ccc2nccc(N3CCC(CN4CCC(c5c[nH]c6ccccc56)CC4)CC3)c2c1 [TCMDC-134281] | 0.1691
64 | Cc1ccc(NC(=O)Nc2ccc(Cl)c(C(F)(F)F)c2)cc1-c1ccc(C(=O)NCCN2CCOCC2)cc1 [TCMDC-133589] | 4.722
65 | O=C(Cc1cc(F)cc(F)c1)NC1CCN(c2ccnc3cc(Cl)ccc23)C1 (stereo not drawn) [TCMDC-133667] | 8.938
66 | COc1ccc(Oc2ccc(Nc3ccnc4ccc(C(F)(F)F)cc34)cc2)cc1OC [TCMDC-138310] | -11.17
67 | O=C(Nc1ccc(Cl)c(Cl)c1)N[C@H]1CCN(CCCCCNC(=O)C2CC2c2ccc(Cl)c(Cl)c2)C1 (stereo partly shown) [TCMDC-136266] | -8.426
